The source of these data is PubChem BioAssay AID1209 (Sanford-Burnham Center for Chemical Genomics, 2008).

The whole screen tested about 190,000 compounds, of which about 810 (0.43%) were called active. This excerpt belongs to a sample that is enriched for actives. Values without a mark were called inactive. Cut-off read from the data, not from the text of the source: active = inhibition above about 50%; inactive = the rest.

For this assay, the target named is Mannose-6-phosphate isomerase (Homo sapiens) (UniProt P34949). As to the kind of experiment: MPI enzyme activity inhibition – biochemical, fluorescence intensity, coupled assay, primary screen (AID 1209).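 Note: plate controls were DMSO vehicle for no effect and wells lacking substrate for full effect.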 As to conditions: purified PMI enzyme, at 20 µM, hits give high values.
Sequence of Mannose-6-phosphate isomerase (Homo sapiens) (P34949 whole entry, looked up): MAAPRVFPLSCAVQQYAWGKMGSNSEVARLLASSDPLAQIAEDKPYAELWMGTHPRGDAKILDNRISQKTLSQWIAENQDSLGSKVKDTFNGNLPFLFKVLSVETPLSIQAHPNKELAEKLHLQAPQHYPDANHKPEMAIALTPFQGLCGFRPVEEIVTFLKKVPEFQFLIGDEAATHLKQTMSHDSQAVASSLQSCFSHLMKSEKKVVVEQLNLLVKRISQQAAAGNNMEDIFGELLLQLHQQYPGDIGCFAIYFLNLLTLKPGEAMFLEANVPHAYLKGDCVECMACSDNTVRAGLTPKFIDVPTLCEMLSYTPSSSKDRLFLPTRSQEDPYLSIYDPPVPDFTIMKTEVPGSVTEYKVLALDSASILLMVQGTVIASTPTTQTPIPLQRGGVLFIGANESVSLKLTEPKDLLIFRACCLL
As usually defined, the inhibition is the change of the read-out against control, counted positive when it falls. For `CCOC(=O)C1CCCN(C(=O)c2ccc(Cl)c(S(=O)(=O)N3CCCCCC3)c2)C1` (stereo not drawn), the inhibition was -22.1%.

For the compound `COc1ccc(-c2csc(NC(=O)C3CC(=O)N(c4ccc5c(c4)OCCO5)C3)n2)cc1` (stereo not drawn), the inhibition was 5.8%.

On to `O=C(O)/C(=C/c1ccco1)c1ccccc1`, for which the inhibition was -8%.

Regarding `COc1ccc(OC)c([C@@H]2OCCC=C[C@H]2C)c1`, the inhibition was -2.1%.

Take `CCC(=O)OCCNc1cc(SCCC(=O)OC)c2nonc2c1[N+](=O)[O-]`: the inhibition is 79.5% (active).

`NC(N)=Nc1nc(C2COc3ccccc3O2)cs1` (stereo not drawn): the inhibition is -4%.

Turning to `COc1cc(C(=O)Nc2ccc(C(C)=O)cc2)c(Br)c(OC)c1OC`, the inhibition was 2.4%.

Take `CN(/N=C/c1ccco1)C1=NS(=O)(=O)c2ccccc21`: the inhibition was 10.9%.

Regarding `Cc1ccc2c(c1)/C(=N/N1C(=O)c3ccccc3C1=O)C(=O)N2`, the inhibition is -2.2%.

Take `Cc1cc(NC(=O)CCc2ccc(S(=O)(=O)N3CCOCC3)cc2)n(-c2ccccc2)n1`: the inhibition is -7%.

Turning to `CCCn1c(SCC(=O)Nc2cc(S(=O)(=O)N3CCOCC3)ccc2OC)n[nH]c1=O`, the inhibition was -2%.

In the case of `CCOC(=O)CC(NC(=O)Cc1ccccc1)c1ccccc1Cl` (stereo not drawn), the inhibition is 13.1%.

As for `C/C(=N\O)C(=O)NCCN1CCCCC1`, the inhibition is 1.5%.

As to `Cn1c(SCC(=O)C(C)(C)C)nnc1-c1ccncc1`, the inhibition is 6%.

`CCN=c1scc(-c2ccco2)n1/N=C/c1ccc(OC)c(O)c1`: the inhibition is -0.4%.

As for `COc1ccc(Nc2nc(C)cc(=O)[nH]2)cc1`, the inhibition was 5.6%.

As for `Fc1ccccc1Cn1c2[n+](c3ccc(C(F)(F)F)cc31)CCCCC2`, the inhibition is 10.3%.

With `CC1=CC(=O)C(C(C)C)=CC1=NC(=O)c1ccc(C)cc1`, the inhibition was 46.6%.

Consider `CCOC(=O)c1nnc(-c2ccccc2)nc1Oc1ccc(Cl)cc1`, for which the inhibition was 2.2%.

In the case of `CCOC(=O)c1sc(NC(=O)CSc2nnnn2-c2ccc(C)cc2)c(C(=O)OCC)c1C`, the inhibition is 12.2%.

On to `Cc1cc(/C=N\NC(=O)COc2cccc3cccnc23)c(C)n1-c1ccccc1`, for which the inhibition was 1.7%.

As for `Cc1ccc(OC(=O)c2cccc(C(=O)Oc3ccc(C)cn3)n2)nc1`, the inhibition was 51.5% (active).

For the compound `CC(C)CCOc1ccc(C(=O)NCCC(=O)N2CCOCC2)cc1`, the inhibition was 8.3%.

With `CN(C(=S)Nc1ccccc1)c1ccccc1`, the inhibition is 3.2%.

For `Cc1c(Cc2ccccc2)c(=O)oc2c(O)c(O)ccc12`, the inhibition was 77.6% (active).

In the case of `COC(=O)c1ccc2c(=O)n(-c3ccccc3)c(=S)[nH]c2c1`, the inhibition is 0.9%.

For the compound `Cc1cc(-c2ccco2)n(CC(=O)NCc2ccco2)n1`, the inhibition is -9.3%.

Take `C#CCNc1cc(-c2ccccc2)nc2ncnn12`: the inhibition was -2.5%.

In the case of `CCCCOc1ccc(/C=C/C(=O)NC2=Nc3ccccc3NC(C)=C2C(=O)OCC)cc1OC`, the inhibition was 65.6% (active).

Take `O=C(CCn1c(=O)sc2ccccc21)NCCC1=CCCCC1`: the inhibition is 3.6%.

Consider `Nc1ccc(S(=O)(=O)NC2(C(F)(F)F)NC(=O)N(c3ccccc3Cl)C2=O)cc1` (stereo not drawn), for which the inhibition is 3.9%.

As to `CC1(C)Cc2ccccc2C2=NNC(=O)C2=N1`, the inhibition was 84% (active).

In the case of `COc1ccc(S(=O)(=O)N2CCN(Cc3ccc(Cl)cc3)CC2)cc1`, the inhibition is 14.7%.

On to `CCOC(=O)C1(Cc2ccc(OC)cc2)CCN(C(=O)CCc2cccnc2)CC1`, for which the inhibition is 7.6%.

For `CNc1nc2[nH]c(=O)c3c(c2s1)OC(N)=C(C#N)C3c1ccccc1` (stereo not drawn), the inhibition was 43.5%.

Turning to `COc1ccc(-c2cc(C(=O)Nc3sc4c(c3C#N)CCCC4)c3ccccc3n2)cc1`, the inhibition was 7.1%.

Turning to `O=C1CNC(=O)c2c(nc3n2CCC3)N1`, the inhibition was -20.3%.

For the compound `O=C(COc1cccnc1[N+](=O)[O-])N1CCN(S(=O)(=O)c2ccccc2)CC1`, the inhibition is 12.8%.

For `O=C(O)CCC(=O)Nc1ccc(Cc2ccc(NC(=O)CCC(=O)O)c(O)c2)cc1O`, the inhibition was -9.3%.

With `O=C(CCc1nnc(COc2ccccc2)o1)NCc1ccc(Cl)s1`, the inhibition is 5.4%.

As for `COc1ccc(O)c(/C=N/n2c(-c3ccco3)csc2=Nc2cccnc2)c1`, the inhibition is 11.8%.

With `CCOc1cccc(CNc2ccc(O)cc2)c1OCc1ccc(Cl)cc1`, the inhibition was 53.9% (active).

In the case of `Cn1c(C(C(=O)NCC2CCCO2)N(CCc2ccccc2)C(=O)Cn2nnc3ccccc32)nc2ccccc21` (stereo not drawn), the inhibition is 2.6%.

Consider `Cc1ccc(C(=O)CSc2ncn[nH]2)cc1`, for which the inhibition was -6.3%.

Turning to `O=C(O)/C=C/c1ccc(O)c(O)c1`, the inhibition is 56.4% (active).

Turning to `Cc1ccc(C)c(C(C)NC(=O)c2ccccc2Br)c1` (stereo not drawn), the inhibition is -5.5%.

For `Cc1cc(C)nc(/N=c2/ssnc2Cl)c1`, the inhibition was 60.1% (active).

As for `C=C(C)CNC(=S)Nc1cccc2cnccc12`, the inhibition is 14.2%.

For the compound `O=C(Nc1ccc(N2CCCCCC2)cc1)c1ccccc1Cl`, the inhibition was 21.5%.

On to `Fc1ccc(-n2[nH]nnc2=S)cc1N1CCCC1`, for which the inhibition is -13.3%.

As to `CCOc1ccc(-c2noc(CCC(N)=O)n2)cc1OCC`, the inhibition was -7.6%.

As for `S=C(N/N=C/c1ccccc1Cl)Nc1ccccc1`, the inhibition is 12.3%.

Take `Cc1nc(NC(=O)c2ccccc2)sc1-c1csc(Nc2ccc(Cl)cc2)n1`: the inhibition is 53.1% (active).

Turning to `Cc1nc2ccc(NC(=O)c3cc(S(=O)(=O)N4CCOCC4)ccc3C)cc2s1`, the inhibition was 9.8%.

With `Cc1cc2n(n1)SC(Nc1ccccc1)N2` (stereo not drawn), the inhibition is 24.7%.

Regarding `CN(C)S(=O)(=O)c1cccc(N2C(=O)CC3(CCCCC3)CC2=O)c1`, the inhibition is 2%.

Take `CN(C)S(=O)(=O)c1cccc(NC(=O)c2cc(-c3cccs3)nn2-c2ccccc2)c1`: the inhibition was 2.9%.

In the case of `COC(=O)C1=C(C(=O)OC)SC2(S1)C(C(=O)OC)=C(C(=O)OC)SC1=C2c2cc(C)ccc2NC1(C)C`, the inhibition was 57% (active).

Take `O=C(O)CC(NC(=O)COc1ccc(Cl)cc1Cl)C(=O)O` (stereo not drawn): the inhibition was 4.9%.

On to `Cc1ccc(N=c2sc(C)c(C)n2C)cc1`, for which the inhibition is -13%.

On to `Clc1ccc(-c2nn3c(-c4ccccn4)nnc3s2)c(Cl)c1`, for which the inhibition is -4.5%.

For the compound `C=CCOC(=O)C1=C[C@H](c2ccc(Br)cc2)[C@@H](CCCO)[C@H](OCC)O1`, the inhibition was 17.5%.

`Cc1nn(CC(=O)Nc2nccs2)c(C)c1[N+](=O)[O-]`: the inhibition is -3.9%.

As to `COc1cc(/C=N/NC(=O)C(Cc2c[nH]c3ccccc23)NC(=O)OCC(C)C)cc([N+](=O)[O-])c1OCc1ccccc1` (stereo not drawn), the inhibition was 13.6%.

Turning to `O=C(CSc1nnc(-c2c[nH]c3ccccc23)o1)c1ccc(-c2ccccc2)cc1`, the inhibition is 9%.

Take `COC(=O)c1ccc(C)c(NC(=O)CCc2ccc(OC)cc2)c1`: the inhibition was 11.9%.

Turning to `CCC(=O)Nc1cccc(-n2nnnc2SCC(=O)N2CCCCC2)c1`, the inhibition was -4.2%.

For `COc1cccc(C(c2sc3nc(C)nn3c2O)N2CCc3ccccc3C2)c1` (stereo not drawn), the inhibition was 65.3% (active).

For the compound `CC(=O)/C(N=Nc1c(C)n(C)n(-c2ccccc2)c1=O)=C(\C)O`, the inhibition is -44.4%.

On to `CCCCCCSc1nnc(-c2cnn(-c3ccccc3)c2-n2cccc2)n1C`, for which the inhibition was 16.4%.

As for `Cc1ccc(C(=O)Nc2ccccc2OC(F)F)cc1`, the inhibition was -0.1%.

On to `CCOC(=O)c1c(C)oc2c1c1c(c3ccccc32)OCN(Cc2cccnc2)C1`, for which the inhibition was 71.9% (active).

On to `O=C1N=C(N2CCCCC2)SC1=C1CCCC1`, for which the inhibition is 1.2%.

For the compound `Cc1cc([N+](=O)[O-])cnc1Sc1nccn1C`, the inhibition was -29.4%.

With `CC1(C)Oc2cc(N)c([N+](=O)[O-])cc2O1`, the inhibition was 17.5%.

As for `Cc1ccc(C(=O)N/N=C\c2ccccc2[N+](=O)[O-])cn1`, the inhibition is -13.1%.

For the compound `CC1CC(C)(C)NC(=S)N1CCCC(=O)N1CCN(c2ccccc2F)CC1` (stereo not drawn), the inhibition was -3.8%.

Regarding `CCOC(=O)c1nnc(-c2ccc(C)cc2)nc1Oc1ccccc1Cl`, the inhibition was 13.7%.

In the case of `Fc1ccc(F)c(C2=NNC(=Nc3ccccc3F)SC2)c1`, the inhibition is 22.5%.

For `COc1ccc(C(=O)CNc2ccccc2C#N)cc1`, the inhibition is -2.6%.

In the case of `COC(=O)c1ccc(C(=O)OC)c(NC(=O)C(C)(C)C)c1`, the inhibition is -4.3%.

Consider `CCOc1cccc(N2C(=O)CC(N(CCc3ccc(OC)c(OC)c3)C(=O)CC)C2=O)c1` (stereo not drawn), for which the inhibition was 57% (active).

`CCCCNC(=O)CSc1nc2ccccc2n1S(=O)(=O)c1ccc(Cl)cc1`: the inhibition was -2.1%.

Turning to `Cc1ccc(OCc2nnc(NC(=O)c3ccco3)s2)cc1`, the inhibition is -5.1%.

On to `Cc1ccc2c(c1)cc(CN(Cc1ccco1)S(=O)(=O)c1ccccc1)c1nnnn12`, for which the inhibition is 72.3% (active).

With `Fc1ccc(Nc2nc3ccccc3s2)cc1`, the inhibition is 7.9%.

Turning to `COc1ccc(/C=N/NC(=O)c2nn(-c3ccccc3)c(=O)c3c(N)scc23)cc1`, the inhibition is 60.7% (active).

With `CN(C)S(=O)(=O)c1cccc(C(=O)NCCc2ccccc2)c1`, the inhibition was 3.3%.

As for `O=C(CCC1CCCCC1)NCCN1C2=NC[C@H](Cc3ccc(O)cc3)N2C[C@H]1Cc1ccc(O)cc1`, the inhibition was 5%.

For the compound `COc1ccc(N=Cc2c(O)ccc3ccccc23)cc1`, the inhibition is 37%.

On to `COCCN(CC(=O)NCC1CCCO1)C(=O)CCC(=O)Nc1cc(C)ccn1` (stereo not drawn), for which the inhibition is -12.3%.

Regarding `CCOc1ccc(NC(=S)Nc2cccnc2)cc1`, the inhibition was 27.8%.

For `O=C(/C=C/c1ccc(O)c(O)c1)c1ccc(S(=O)(=O)N2CCCCCC2)cc1`, the inhibition was 66% (active).

In the case of `O=C(CSc1n[nH]c(-c2cccs2)n1)N1CCN(S(=O)(=O)c2ccccc2)CC1`, the inhibition was 8.5%.

As for `COc1ccc(N2CSC3=C(C#N)C(c4cc(OC)ccc4OC)CC(=O)N3C2)c(OC)c1` (stereo not drawn), the inhibition was 53.4% (active).

As to `Oc1ccc2ccccc2c1C=NC12CN3CCN(CN(C3)C1)C2`, the inhibition is 67.7% (active).

Take `Cc1cccc2cc(C#N)c(SCc3nnc(-c4ccccc4[N+](=O)[O-])o3)nc12`: the inhibition was 11.1%.

Consider `CC(C)N(C(=O)c1sc2cc([N+](=O)[O-])ccc2c1Cl)C(C)C`, for which the inhibition was 0.2%.
